Results on 14 compounds are retold here after PubChem BioAssay (Tox21).

“And” between values parts separate entries of the source, which are not always exact repeats. Identical values can stand only once. Records with an inconclusive call do not appear. More than one record can exist for a structure, and the calls need not agree. The source made the active and inactive calls. Calls follow the shape of the dose curve; as a rule, active = well fitted curve in the direction sought with a large enough effect in the repeat runs; inconclusive = weak or mixed curves; inactive = no such curve, though single readings can be large; an effect the other way counts as inactive or inconclusive.

A short description of assay [1]: qHTS RealTime-Glo MT Cell Viability Assay in HEK293 cells - 40 hour (AID 1224874). Also: nearly all actives have a fitted effect of over 50% in size. Particulars: RealTime-Glo luminescence; max response: stronger effect = lower value. The gist of the method:
(§1)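 Luminescence readout at each listed time point; HEK293, 600 cells/well, RealTime-Glo MT reagent added with cells; compounds pinned (23 nL in DMSO) after 5 h at 37 C; continuous culture at 37 C.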
For orientation: Quantitative high-throughput screening tests each substance at several concentrations.

Assay [2] is described as follows: A CellTox Green Cytotoxicity Assay to monitor cytotoxicity in HEK293 cells - 24 hour (AID 1224875). Also: series mostly up to about 77 µM; nearly all actives have a fitted effect of over 45% in size. A digest of the protocol:
(§2)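 Read-out: fluorescence of a cell-impermeant cyanine dye staining DNA of dead cells, proportional to cytotoxicity. HEK293, 600 cells/well with reagent, compound (23 nL DMSO) added after 5 h; reads at 0, 8, 16, 24, 32, 40 h.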

The nature of assay [3]: qHTS RealTime-Glo MT Cell Viability Assay in HepG2 cells - 32 hour (AID 1224877). Also: nearly all actives have a fitted effect of over 55% in size. The gist of the method: (§3)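 Real-time, nonlytic viability: 600 HepG2 cells/well mixed with NanoLuc enzyme plus prosubstrate; 5 h settle, compound (DMSO) added by pintool; luminescence monitored over 40 h at 37 C.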
A short description of assay [4]: A CellTox Green Cytotoxicity Assay to monitor cytotoxicity in HepG2 cells - 24 hour (AID 1224878). Also: nearly all actives have a fitted effect of over 45% in size. Also: potency is read from the fitted curve at half-maximal effect. A digest of the protocol: (§4)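 HepG2, 600 cells/well premixed w/ CellTox Green; 5 h settle, 37 C/5% CO2; pintool cpd add (DMSO); 37 C, 40 h; fluorescence read at 0, 8, 16, 24, 32, 40 h.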
Assay [5] is described as follows: A CellTox Green Cytotoxicity Assay to monitor cytotoxicity in HepG2 cells - 40 hour (AID 1224879). Also: nearly all actives have a fitted effect of over 40% in size. Also: potency is read from the fitted curve at half-maximal effect. A digest of the protocol: as §4
A short description of assay [6]: qHTS RealTime-Glo MT Cell Viability Assay in HEK293 cells - 0 hour (AID 1224880). Also: top concentration of the series differs between compounds; nearly all actives have a fitted effect of over 45% in size. The gist of the method:
as §1

Assay [7] in a line: A CellTox Green Cytotoxicity Assay to monitor cytotoxicity in HEK293 cells - 32 hour (AID 1224881). Also: nearly all actives have a fitted effect of over 40% in size. Also: potency is read from the fitted curve at half-maximal effect. A digest of the protocol: as §2
Assay [8] in a line: A CellTox Green Cytotoxicity Assay to monitor cytotoxicity in HepG2 cells - 0 hour (AID 1224882). Also: nearly all actives have a fitted effect of over 35% in size. Also: potency is read from the fitted curve at half-maximal effect. The gist of the method: as §4
A short description of assay [9]: A CellTox Green Cytotoxicity Assay to monitor cytotoxicity in HepG2 cells - 32 hour (AID 1224883). Also: nearly all actives have a fitted effect of over 50% in size. Also: potency is read from the fitted curve at half-maximal effect. The gist of the method: as §4
Assay [10] in a line: A CellTox Green Cytotoxicity Assay to monitor cytotoxicity in HEK293 cells - 8 hour (AID 1224884). Also: nearly all actives have a fitted effect of over 35% in size. Also: potency is read from the fitted curve at half-maximal effect. A digest of the protocol: as §2
Assay [11] in a line: qHTS RealTime-Glo MT Cell Viability Assay in HepG2 cells - 16 hour (AID 1224885). Also: nearly all actives have a fitted effect of over 50% in size. A digest of the protocol:
as §3

Assay [12] is described as follows: qHTS RealTime-Glo MT Cell Viability Assay in HEK293 cells - 24 hour (AID 1224886). Also: top concentration of the series differs between compounds; nearly all actives have a fitted effect of over 50% in size. The gist of the method:
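Cells + reagent dispensed (600 cells/well, HEK293) → 5 h at 37 C/5% CO2 → 23 nL compound in DMSO pinned → 40 h at 37 C → luminescence read at 0, 8, 16, 24, 32, 40 h.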

The nature of assay [13]: qHTS RealTime-Glo MT Cell Viability Assay in HEK293 cells - 8 hour (AID 1224887). The gist of the method:
as §1

The nature of assay [14]: A CellTox Green Cytotoxicity Assay to monitor cytotoxicity in HEK293 cells - 16 hour (AID 1224888). Also: nearly all actives have a fitted effect of over 35% in size. The gist of the method:
as §2

Assay [15] can be described thus: qHTS RealTime-Glo MT Cell Viability Assay in HepG2 cells - 0 hour (AID 1224889). Also: nearly all actives have a fitted effect of over 50% in size. The gist of the method:
as §3

Assay [16] in a line: A CellTox Green Cytotoxicity Assay to monitor cytotoxicity in HepG2 cells - 8 hour (AID 1224890). Also: nearly all actives have a fitted effect of over 45% in size. Also: potency is read from the fitted curve at half-maximal effect. A digest of the protocol:
as §4

Assay [17] is described as follows: qHTS assay to identify small molecule antagonists of the estrogen receptor alpha (ER-alpha) signaling pathway using the BG1 cell line in the presence of 0.1 nM 17-beta-estradiol - cell viability counter screen (AID 1259241). Also: nearly all actives have a fitted effect of over 40% in size. A digest of the protocol:
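VM7Luc4E2, 4,000 cells/well, phenol red-free medium + 10% charcoal-stripped FBS; 24 hr plating; cpd + 0.1 nM E2 final, 22 hr 37C/5% CO2; CellTiter-Fluor 30 min, fluorescence.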

A short description of assay [18]: qHTS assay to identify small molecule antagonists of the androgen receptor (AR) signaling pathway using the MDA cell line in the presence of 0.5 nM R1881 - cell viability counter screen (AID 1259242). Also: nearly all actives have a fitted effect of over 45% in size. A digest of the protocol:
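Live-cell protease fluorescence, CellTiter-Fluor, 30 min at 37C. Cells: MDA-kb2, 3,000/well, preincubated 5 hr. Compounds plus 0.5 nM R1881 final, 16 hr, 37C, 0% CO2.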

The target in assay [19] is Androgen receptor (Homo sapiens) (UniProt P10275). Kind of assay: qHTS assay to identify small molecule antagonists of the androgen receptor (AR) signaling pathway using the MDA cell line in the presence of 0.5 nM R1881 (AID 1259243). Also: nearly all actives have a fitted effect of over 50% in size. A digest of the protocol:
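MDA-kb2, MMTV-luc (AR/GR elements); 3,000 cells/well; cpd + 0.5 nM R1881 final; 16 hr 37C, 0% CO2; ONE-Glo 30 min RT; luminescence.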

Assay [20] can be described thus: A CellTox Green Cytotoxicity Assay to monitor cytotoxicity in HepG2 cells - 16 hour (AID 1224876). Also: nearly all actives have a fitted effect of over 45% in size. A digest of the protocol:
as §4
% is scaled to controls: 0 for no effect and ±100 for the full control effect.

Sequence of Androgen receptor (Homo sapiens) (P10275 whole entry, looked up): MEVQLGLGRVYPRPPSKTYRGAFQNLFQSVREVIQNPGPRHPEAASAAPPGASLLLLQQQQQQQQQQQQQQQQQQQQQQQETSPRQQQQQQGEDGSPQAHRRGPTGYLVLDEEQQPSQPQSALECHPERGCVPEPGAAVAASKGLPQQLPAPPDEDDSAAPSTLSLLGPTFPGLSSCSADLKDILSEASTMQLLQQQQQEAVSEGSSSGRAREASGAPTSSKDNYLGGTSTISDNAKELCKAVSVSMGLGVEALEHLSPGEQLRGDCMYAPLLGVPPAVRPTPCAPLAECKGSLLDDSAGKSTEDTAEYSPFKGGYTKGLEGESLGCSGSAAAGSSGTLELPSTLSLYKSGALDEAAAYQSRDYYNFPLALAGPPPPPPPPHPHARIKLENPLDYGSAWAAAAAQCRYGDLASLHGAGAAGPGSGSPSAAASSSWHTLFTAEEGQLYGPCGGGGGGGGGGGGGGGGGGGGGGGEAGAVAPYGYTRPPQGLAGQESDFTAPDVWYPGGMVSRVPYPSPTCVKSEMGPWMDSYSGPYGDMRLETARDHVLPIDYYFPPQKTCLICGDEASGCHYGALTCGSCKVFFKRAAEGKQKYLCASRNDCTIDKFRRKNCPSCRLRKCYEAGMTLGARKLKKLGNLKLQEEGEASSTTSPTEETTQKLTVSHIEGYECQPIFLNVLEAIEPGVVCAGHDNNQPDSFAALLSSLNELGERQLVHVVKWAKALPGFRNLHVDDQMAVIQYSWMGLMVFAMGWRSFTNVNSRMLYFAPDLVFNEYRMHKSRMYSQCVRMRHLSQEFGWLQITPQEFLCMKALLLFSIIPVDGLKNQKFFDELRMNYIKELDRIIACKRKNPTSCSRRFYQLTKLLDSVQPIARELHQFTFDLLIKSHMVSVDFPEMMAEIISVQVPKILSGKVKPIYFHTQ

As for `C=C(C)CCl`, the max response in assay [1] is 0.792% (inactive) and 2.61% (inactive). Besides, the Potency result in [2], in assay [4], in [5], in assay [7], in [8] and in assay [9] was “inactive” each time. The Potency result in [10], in [14], in assay [16], in assay [17] and in [19] was “inactive” throughout. Besides, the result in assay [3], in assay [6], in assay [11], in assay [13], in assay [15] and in assay [18] was inactive. For the same compound, in assay [12], the activity change, negative = cytotoxicity is 6.36% [at 6.97 µM] (inactive).
For `CC(C)NC(=O)N1CC(=O)N(c2cc(Cl)cc(Cl)c2)C1=O`, the Potency result in [2], in assay [20], in assay [4], in assay [7], in [8] and in assay [9] was “inactive” throughout. For the same compound, the Potency entry in [10], in assay [12], in assay [16] and in [17] was “inactive” throughout. Also, the outcome in assay [3], in assay [6], in [11], in assay [13], in assay [15] and in assay [18] was inactive.
Regarding `O=[N+]([O-])c1ccc(Oc2ccc(Cl)cc2Cl)cc1`, the Potency entry in assay [2], in assay [20], in assay [4], in assay [5], in assay [7] and in [8] was “inactive” in each case. Moreover, the Potency result in assay [9], in assay [10], in assay [14], in assay [16] and in assay [17] was “inactive” throughout. The compound was classed as inactive in assay [3], in [6], in [11], in assay [15] and in assay [18].
Consider `[O-][Cl+2]([O-])O`, for which, in assay [1], the max response was 11.8% (inactive) and -2.78% (inactive). Further, the Potency result in [2], in [4], in [7], in assay [8], in assay [9] and in assay [10] was “inactive” each time. Besides, the Potency entry in assay [12], in assay [16] and in assay [17] was “inactive” throughout. Also, the compound was classed as inactive in assay [3], in [6], in assay [11], in assay [13], in [15] and in [18].
Regarding `O=C(O)c1ccccn1`, the max response in assay [1] was -2.82% (inactive) and 14.7% (inactive). The Potency result in assay [2], in assay [4], in assay [5], in assay [7], in assay [8] and in assay [9] was “inactive” each time. The Potency entry in assay [10], in assay [12], in [16] and in assay [17] was “inactive” throughout. Further, the compound was called inactive in assay [3], in assay [6], in [11], in assay [13], in [15] and in [18].
As to `c1cc2c3c(cccc3c1)CC2`, in assay [1], the max response was 0.321% (inactive) and -19.1% (inactive). Further, the Potency entry in assay [20], in assay [4], in [5], in assay [8], in assay [9] and in assay [12] was “inactive” in each case. Also, the Potency result in [16], in assay [17] and in assay [19] was “inactive” throughout. The compound was called inactive in assay [3], in assay [6], in assay [11], in assay [13], in assay [15] and in [18]. The Potency result in assay [7] was “inactive and 49 µM (active)”; in [10], “inactive and 49 µM (active)”.
As to `Nc1ccccc1C(=O)O`, the max response in assay [1] was 10.4% (inactive) and 8.34% (inactive). The Potency entry in assay [2], in [4], in assay [7], in assay [8], in assay [9] and in assay [10] was “inactive” in each case. The Potency entry in assay [12], in assay [14], in [16] and in [17] was “inactive” in each case. For the same compound, the compound was called inactive in assay [3], in [6], in [11], in assay [13], in assay [15] and in assay [18].
On to `C1CN2CCN1CC2`, for which, in assay [1], the max response was 1.08% (inactive) and 21.8% (inactive). Further, the outcome in assay [3], in [6], in assay [11], in assay [13], in assay [15] and in assay [18] was inactive. Further, the Potency result in assay [4] is “inactive and 21.9 µM (active)”; in [5], “inactive and 21.9 µM (active)”; in [7] it was “inactive and 21.9 µM (active)”; in assay [8], “inactive and 21.9 µM (active)”; in assay [9], “inactive and 21.9 µM (active)”; in assay [10], “inactive and 21.9 µM (active)”. Also, the Potency result in assay [16] was “inactive and 24.5 µM (active)”. The Potency result in assay [12] and in assay [17] was “inactive” throughout.
Turning to `CCc1cccc(C)c1N(C(=O)CCl)C(C)COC` (configuration not stated), the max response in [1] was -0.256% (inactive) and -7.36% (inactive). The Potency entry in assay [2], in assay [4], in assay [7], in assay [8], in assay [9] and in [10] was “inactive” in each case. The Potency result in [12], in assay [16] and in [17] was “inactive” in each case. The call in [3], in [6], in [11], in assay [13], in assay [15] and in [18] was inactive.
`CC(C)OC(=O)Nc1cccc(Cl)c1`: the max response in assay [1] is -5.94% (inactive) and -18% (inactive). For the same compound, the Potency result in [2], in [4], in assay [7], in assay [8], in [9] and in assay [10] was “inactive” throughout. The Potency entry in assay [12], in [14], in [16] and in assay [17] was “inactive” each time. In addition, the call in assay [3], in assay [6], in assay [11], in assay [15] and in assay [18] was inactive.
For the compound `Nc1ccc(Oc2ccc(N)cc2)cc1`, in assay [1], the max response is -6.06% (inactive) and -21.5% (inactive). For the same compound, the Potency entry in assay [2], in [4], in [7], in assay [8], in [9] and in [10] was “inactive” throughout. Besides, the Potency entry in assay [12], in assay [16] and in assay [17] was “inactive” throughout. Further, the compound was called inactive in assay [3], in assay [6], in assay [11], in [13], in [15] and in assay [18].
`CCC[N+](=O)[O-]`: in assay [1], the max response is 7.7% (inactive). The Potency entry in assay [2], in assay [7], in [8], in assay [10], in assay [12] and in assay [14] was “inactive” each time. Further, the Potency entry in assay [16] was “inactive”. Further, the call in assay [3], in [6], in assay [11], in assay [13], in assay [15] and in assay [18] was inactive. Moreover, the Potency in assay [4] was 24.1 µM (active) and inactive; in [9] it was 21.5 µM (active) and inactive.
As for `CC(C)(C)OOC(=O)c1ccccc1`, the max response in assay [1] is -10.9% (inactive) and 1.81% (inactive). Moreover, the Potency result in assay [2], in assay [4], in assay [5], in assay [7], in assay [8] and in [9] was “inactive” each time. In addition, the Potency result in [10], in [12], in assay [16] and in [17] was “inactive” each time. For the same compound, the compound was classed as inactive in assay [3], in assay [6], in assay [11], in assay [15] and in assay [18].
For the compound `CCCN(CCC)c1c([N+](=O)[O-])cc(C(F)(F)F)cc1[N+](=O)[O-]`, the max response in assay [1] was -12.8% (inactive) and 1.59% (inactive). Also, the result in [3], in [6], in assay [11], in [15] and in assay [18] was inactive. The Potency result in assay [4], in assay [5], in assay [8], in [9], in [12] and in [14] was “inactive” in each case. Further, the Potency entry in assay [16], in [17] and in assay [19] was “inactive” in each case. Further, the Potency is 1.55 µM (active) and inactive in assay [7]; 1.23 µM (active) and inactive in [10].
